From PubChem BioAssay
Most compounds without a hit are left out; they make up all but 21% or so of the library.
Cycloheximide cs = counter-screen for Shiga toxin inhibitors: cycloheximide protein synthesis inhibition; AID 2314; 12% of 300,000 active; cell reporter, cycloheximide protein synthesis inhibition counterscreen; max response, %; in the data active means max response mostly above about 13%, no sharp cut-off; inactive means mostly below about 14%; further: read at 38.3 µM for the half of the compounds with a filed dose; 0% is about no effect
Pf growth 96h = inhibits malaria parasite growth, 96 h | P. falciparum luciferase reporter growth, 96 h | Potency, µM (titrated, usually from 28.7 µM), without a hit: at the highest dose activity change, negative = inhibition, usual class: inhibitors | 6.9% of 320,000 active | AID 504834; further: potency means the concentration at half of the fitted maximal effect; on the % scale 0 is the no-effect control and ±100 the full control effect
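Two parasite generations (96 h, 37 C, 5% CO2) of compound exposure in infected erythrocytes (0.05% parasitemia, 2% hematocrit). Luciferase-reporter P. falciparum; decreased luminescence indicates inhibited growth, aimed at apicoplast-acting delayed death.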
Pf growth 48h = P. falciparum growth inhibition at 48 hours (one generation) | Potency, µM (doses to about 28.7 µM), inactives show at the top dose activity change, negative = inhibition, most hits filed as inhibitors | P. falciparum luciferase growth in erythrocytes, 48 h | 5.9% of 310,000 active; further: potency means the concentration at half of the fitted maximal effect; on the % scale 0 is the no-effect control and ±100 the full control effect
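Luminescence readout; reporter = integrated firefly luciferase in P. falciparum. RBC culture at 2% hematocrit, 0.1% parasitemia final, 37 C/5% CO2; decreased signal taken as growth inhibition.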
Shiga toxin inh = Shiga toxin inhibition; Vero cells, Shiga toxin protein synthesis inhibition reporter; inhibition, % at 38.7 µM; AID 2315; 9.2% of 290,000 active; in the data active means inhibition mostly above about 28%, no sharp cut-off; inactive means mostly below about 43%; further: 0% is about no effect
NS1 inh = blocks influenza NS1 protein function; Potency, µM (highest dose often 46.1 µM), for the others: at the top dose activity, positive = more growth; 0.4% of 270,000 active; calls by dose curve; further: potency means the concentration at half of the fitted maximal effect; actives are rising curves; nearly all actives have a fitted effect of over 50% in size
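Read-out: OD600 growth recovery of NS1-expressing budding yeast. Cells grown overnight at 30C in -URA glucose medium, washed, resuspended and diluted 1:100 in 2% galactose assay medium, pH 6.0. Same strain lacking NS1 served as positive control.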
SARS PLP yeast = blocks SARS-CoV papain-like protease in a yeast assay; S. cerevisiae expressing SARS-CoV PLpro, growth rescue; Potency, µM (highest dose often 32.9 µM), for inactives: top-dose activity, positive = growth rescue, hits mostly activators; 0.19% of 330,000 active; AID 485353; calls by dose curve; further: potency means the concentration at half of the fitted maximal effect; 0% is about no effect; nearly all actives have a fitted effect of over 55% in size
Active calls of the source: *; ? = inconclusive; . = not tested or not shown. Unless noted, the call rests on the fitted dose curve; in most records, active means well fitted inhibition curve with a large enough effect; inconclusive means small, poorly fitted or top-dose-only effect, or another doubt; inactive means no such curve, though single readings can be large or run the other way.

SMILES	Cycloheximide cs	Pf growth 96h	Pf growth 48h	Shiga toxin inh	NS1 inh	SARS PLP yeast
CCOc1ccc(C(CC(=O)O)NC(=O)c2cccs2)cc1 (stereo not drawn)	-4	?	-23%	7	36%	17%
Cc1ccc(C(=O)Oc2ccc(-c3nnco3)cc2)o1	.	?	53%	.	.	3%
CC(C)CC(NC(=O)C(CO)NC(=O)C1CCC(=O)N1)C(N)=O (stereo not drawn)	6	10µM*	1%	28	.	0%
COc1ccccc1NC(=O)C(=N\O)/C(C)=N/O	-6	-6%	5%	25	12%	4%
Cc1onc(-c2ccccc2Cl)c1C(=O)NCc1nc(-c2ccccc2)no1	1	?	11%	2	-20%	-13%
Cc1cccc(N2CCN(C3=NC(=O)C(=C4CCCCC4)S3)CC2)c1	2	34%	10µM*	40	-5%	0%
O=C(Nc1ccccc1)c1cccc(N2C(=O)CCC2=O)c1	-3	.	0%	-13	3%	3%
COc1cc(/C=N/NC(=O)c2cc(C3CC3)[nH]n2)cc(OC)c1OC	-3	-13%	-10%	-7	5%	-9%
O=C(CSc1nccc(=O)[nH]1)Nc1ccc2c(c1)OCCO2	42*	126%	277%	155*	.	1%
Cc1ccccc1Sc1ncnc2onc(C)c12	1	8.3µM*	.	-22	0%	-6%
CCCC(NC(=O)CCc1c(C)c2cc3c4c(oc3c(C)c2oc1=O)CCCC4)C(=O)O (stereo not drawn)	14	15%	4%	23	17%	-2%
COCCCN(Cc1ccco1)C(=O)c1cc2c(s1)-c1ccc(Cl)cc1S(=O)(=O)C2	16	?	3%	-7	-1%	-2%
Clc1cccc(Nc2nc(-c3ccncc3)nc3ccccc23)c1	5	0.93µM*	-17%	44	-2%	0%
CC(C)NC(=O)NC(=O)COc1ccc(Br)cc1Br	130*	212%	273%	75*	-2%	-13%
Oc1csc(Cc2nc(-c3ccccc3F)cs2)n1	47*	-15%	122%	78*	.	1%
CC12CCC(C(=O)NCc3ccc4c(c3)OCO4)(C(=O)C1=O)C2(C)C (stereo not drawn)	3	.	0%	-9	11%	5%
CCN(CC)S(=O)(=O)c1ccc(N2CCN(c3ccccc3O)CC2)nc1	13	13µM*	?	26	-37%	-4%
CC1=NN(c2ccccc2)C(=O)C1/C=C1\NC(=S)NC1=O (stereo not drawn)	-3	-47%	32%	20	.	0%
CS(=O)(=O)N1CCN(c2ccc(NC(=O)c3ccccc3)cc2)CC1	37*	13%	131%	82*	.	-1%
COc1ccc(C(=O)Nc2ccncc2)c(OC)c1	12	?	3%	14	-5%	0%
O=C(CSCc1cc(=O)n2nc(C3CC3)sc2n1)Nc1ccccc1Cl	0	3.3µM*	?	-7	-4%	-2%
O=C(Nc1ccc2c(c1)OCCO2)c1cc2sccc2n1Cc1ccccc1	24	?	?	126*	5%	-9%
CN(Cc1ccc(F)cc1)Cc1nc(-c2ccccc2)no1	-1	10µM*	-3%	24	-6%	-1%
C=CCn1c(SCC(=O)N(CC)C2CCS(=O)(=O)C2)nc2ccccc2c1=O (stereo not drawn)	-3	-16%	-17%	-6	1%	0%
O=S(=O)(Nc1ccc(C(F)(F)F)cn1)c1ccccc1	2	-19%	-10%	30	-4%	-1%
SMILES	Cycloheximide cs	Pf growth 96h	Pf growth 48h	Shiga toxin inh	NS1 inh	SARS PLP yeast
CN1CCN(NC(=O)COc2cccc(C(F)(F)F)c2)CC1	-3	?	4%	-2	7%	-11%
CC[C@H]1OC(=O)[C@H](C)[C@@H](O[C@H]2C[C@@](C)(OC)[C@@H](O)[C@H](C)O2)[C@H](C)[C@@H](O[C@@H]2O[C@H](C)C[C@H](N(C)C)[C@H]2O)[C@](C)(O)C[C@@H](C)C(=NOCOCCOC)[C@H](C)[C@@H](O)[C@]1(C)O	-2	?	-9%	1	-36%	-1%
O=C1CCCc2c1cc(C(=O)Nc1ccc(Br)cn1)c(=O)n2-c1ccccc1	1	39%	4.1µM*	-3	-8%	-7%
C/C(=N/NS(=O)(=O)c1ccc(C)cc1)c1ccc(NC(=O)C(F)(F)F)cc1	-3	?	-7%	2	7%	14%
CSc1nc2ccc(S(=O)(=O)N3CCOCC3)cc2s1	-2	?	-5%	21	-10%	-1%
O=C(Cc1ccc(S(=O)(=O)N2CCOCC2)s1)Nc1nc2c(s1)CCCC2	9	9.3µM*	?	3	23%	-4%
Cc1ccc(OCCn2cnc3sc(C(N)=O)c(C)c3c2=O)cc1	10	12%	?	-3	.	0%
CCCCCN(C(=O)CCC(=O)OCC(=O)c1c(C)cc(C)cc1C)c1c(N)n(CCCC)c(=O)[nH]c1=O	.	1%	?	.	.	-1%
Fc1cccc(-c2c(-c3ccccc3)ncc3cc(F)ccc23)c1	.	?	?	.	.	1%
COc1cc(C(=O)/C=C/Nc2ccc(NC(C)=O)cc2)cc(OC)c1OC	6	?	-15%	1	12%	-29%
COc1cccc2cc(C(=O)Nc3cccc(C)n3)c(=O)oc12	77*	-8%	.	66*	-2%	0%
CCC(=O)NCc1ccc(-c2nc3ncccc3o2)cc1	16*	?	0%	23	-2%	2%
Cc1ccc(C(=O)NNC(=S)NC(=O)c2ccc(Cl)cc2Cl)cc1	6	.	-3%	-1	-33%	28%
CC(=O)c1ccc(S(=O)(=O)N2CCc3ccccc3C2)cc1	1	?	13%	.	-3%	22%
O=S(=O)(c1cccc(-c2nnc(SCc3nc4ccccc4s3)o2)c1)N1CCOCC1	97*	-8%	79%	128*	-3%	-1%
CCOC(=O)C1(Cc2ccc(Cl)cc2)CCN(C(=O)c2ccoc2)CC1	3	?	-5%	24	4%	0%
O=C(CSc1nc(=O)n(CCN2CCOCC2)c2c1CCC2)Nc1ccc(OC(F)(F)F)cc1	.	-32%	10µM*	.	.	1%
C=CCOc1ccc(C(=O)Nc2ccccc2C(=O)NCc2cccnc2)cc1	-2	12%	12µM*	-7	4%	-7%
CC(C)(C)n1cnc2cc(NC(=O)c3ccccc3)ccc21	34*	-24%	64%	93*	-22%	-6%
COc1ccc2c(c1)-c1nc(NC(=O)c3cccs3)sc1CC2	24*	15%	?	75*	?	-38%
O=C(CCCN1C(=O)/C(=C/c2ccccc2Cl)SC1=S)NNC(=O)c1cccnc1	-3	?	9.3µM*	-12	4%	-1%
O=C(CCCc1ccccc1)NCCc1ccccc1	45*	43%	83%	84*	-10%	-4%
CCN(CCCNC(=O)CN(C)S(=O)(=O)c1cccc2nsnc12)c1cccc(C)c1	-4	8.3µM*	?	-10	-8%	3%
COc1cccc(Cn2nc3c4cc(F)ccc4n(Cc4ccc(F)cc4)cc-3c2=O)c1	1	1.7µM*	-1%	12	5%	-1%
O=C(O)c1cccc(NC(=O)c2ccc(S(=O)(=O)c3ccccc3)cc2)c1	-2	12µM*	46%	-7	21%	-5%
